# Assay outcomes: PubChem BioAssay, National Center for Advancing Translational Sciences (NCATS)
# Compounds with a hit are over-represented: about 1.5% of the library has one in this group of screens.
# FEN1 inh – qHTS Assay for the Inhibitors of Human Flap endonuclease 1 (FEN1). P39748. Potency, µM (top dose mostly 114 µM), for the others: top-dose activity change, negative = inhibition, usual class: inhibitors. 0.35% of 390,000 active. Recombinant FEN1 flap cleavage, fluorescence, 15 min; also: potency is read from the fitted curve at half-maximal effect; nearly all actives have a fitted effect of over 65% in size
# Target sequence (P39748 whole entry, looked up): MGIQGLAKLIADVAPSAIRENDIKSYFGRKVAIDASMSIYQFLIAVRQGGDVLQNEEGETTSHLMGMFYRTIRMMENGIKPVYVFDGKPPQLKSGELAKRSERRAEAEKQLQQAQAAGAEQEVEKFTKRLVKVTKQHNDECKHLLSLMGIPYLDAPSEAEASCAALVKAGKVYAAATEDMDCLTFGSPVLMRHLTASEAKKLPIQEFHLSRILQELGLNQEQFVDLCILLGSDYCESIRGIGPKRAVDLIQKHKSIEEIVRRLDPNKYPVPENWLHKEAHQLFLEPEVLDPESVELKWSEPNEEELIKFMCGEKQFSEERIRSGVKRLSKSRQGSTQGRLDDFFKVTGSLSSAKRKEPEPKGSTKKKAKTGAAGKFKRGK
#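 Concentration–response screening of FEN1 (10 nM): 15 min compound preincubation at room temperature, reaction started with 50 nM substrate and read at 0 and 15 min. Corrected, normalized data were fitted by a four-parameter Hill equation.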
# RECQ1 inh – qHTS Assay for Inhibitors of RecQ-Like Dna Helicase 1 (RECQ1); ATP-dependent DNA helicase Q1 (Homo sapiens), P46063; RECQ1 DNA unwinding, red fluorescence kinetic read; Potency, µM (top dose mostly 57.3 µM), for inactives: top-dose activity, negative = inhibition, most hits filed as inhibitors; 0.54% of 240,000 active; AID 2549, 2010;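 also: potency is read from the fitted curve at half-maximal effect; plate controls were vehicle for no effect and no enzyme for full effect; nearly all actives have a fitted effect of over 30% in size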
#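 RECQ1T1 50 nM; forked duplex (20 bp + 30-nt ss tails) 200 nM, ATP 2 mM final; pH 8.0, 2 mM MgCl2, 2.5 ug/ml poly(dI-dC); 15 min compound preincubation; discontinuous kinetic read over 2 h at RT.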
# PI5P4K alpha inh – qHTS for Inhibitors of phosphatidylinositol 5-phosphate 4-kinase (PI5P4K); Phosphatidylinositol 5-phosphate 4-kinase type-2 alpha (Homo sapiens), P48426; PI5P4Kalpha enzyme, ADP-Glo luminescence, 60 min; hits give low values; max response, %; 1.2% of 330,000 active; active = max response of -50% or lower; inconclusive = between -30% and -50%; inactive = -30% or higher; also: value at the top dose of about 77 µM
#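 ADP-Glo luminescence end-point after a 60 min room-temperature kinase reaction. PI5P4Kalpha and substrate in HEPES pH 7.4 buffer with EGTA, 0.1% CHAPS and 5% DMSO; ATP at 5 microM final.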
# APE1 inh – qHTS Assay for Inhibitors of the Human Apurinic/apyrimidinic Endonuclease 1 (APE1); DNA repair nuclease/redox regulator APEX1 (Homo sapiens), P27695; recombinant APE1, TAMRA/BHQ-2 abasic DNA cleavage fluorescence; Potency, µM (titrated, usually from 65.8 µM), for the others: at the highest dose activity change, negative = inhibition, most hits filed as inhibitors; 0.35% of 350,000 active;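 also: potency is read from the fitted curve at half-maximal effect; plate controls were vehicle for no effect and reference inhibitor for full effect; nearly all actives have a fitted effect of over 55% in size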
# Target sequence (P27695 whole entry, looked up): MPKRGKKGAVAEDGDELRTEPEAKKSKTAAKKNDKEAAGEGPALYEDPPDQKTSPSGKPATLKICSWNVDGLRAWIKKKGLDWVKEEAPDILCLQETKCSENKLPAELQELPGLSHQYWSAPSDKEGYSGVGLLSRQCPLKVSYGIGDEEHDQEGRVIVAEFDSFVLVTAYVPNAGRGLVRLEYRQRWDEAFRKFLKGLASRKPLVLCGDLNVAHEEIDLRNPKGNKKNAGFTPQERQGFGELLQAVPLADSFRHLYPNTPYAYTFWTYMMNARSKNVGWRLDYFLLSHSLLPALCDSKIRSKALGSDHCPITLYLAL
#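 Enzyme (0.75 nM final) and test compound are incubated 15 min at room temperature before adding 50 nM quenched THF abasic-site duplex. Cleavage dequenches TAMRA, followed at 525/598 nm over three reads one minute apart.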
# WRN helicase inh – qHTS for Inhibitors of WRN Helicase. WRN helicase unwinding, fluorescent forked duplex, kinetic. Potency, µM (doses to about 114 µM), for the others: at the top dose activity change, negative = inhibition, actives largely listed as inhibitors. Bifunctional 3'-5' exonuclease/ATP-dependent helicase WRN (Homo sapiens), Q14191. AID 651768, 2012. 0.46% of 360,000 active; also: potency is read from the fitted curve at half-maximal effect; nearly all actives have a fitted effect of over 55% in size
#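 WRN at 20 nM final was preincubated with compound for 15 min at room temperature; reaction started with 100 nM forked duplex oligonucleotide carrying fluorophore and quencher plus 2 mM ATP (final). Unwinding followed kinetically by red fluorescence (ex 525/em 598 nm).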
# BLM helicase inh – qHTS Assay for Inhibitors of Bloom's syndrome helicase (BLM) | RecQ-like DNA helicase BLM (Homo sapiens), P54132 | recombinant BLM DNA unwinding, fluorescence dequenching | Potency, µM (doses to about 56.1 µM), inactives show at the highest dose activity change, negative = inhibition, hits mostly inhibitors | 0.2% of 350,000 active | AID 2528, 2010;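 also: potency is read from the fitted curve at half-maximal effect; plate controls were vehicle for no effect and no enzyme for full effect; nearly all actives have a fitted effect of over 35% in size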
# ADP-Glo interf – qHTS for Inhibitors of PI5P4K: ADP-Glo counter assay. AID 743285, 2014. 1,100 tested, under 10 active. Potency, µM (highest dose often 76.9 µM), for the others: at the highest dose activity change, negative = inhibition, actives largely listed as inhibitors. shares compounds with PI5P4K alpha inh. ADP-Glo detection counter-screen, luciferase luminescence, no enzyme
# Active calls of the source: *; i = inactive; ? = inconclusive; . = not tested or not shown; [ ] = dose if it differs, or a comment. Unless noted, calls follow the shape of the dose curve; as a rule, active = well fitted curve in the direction sought with a large enough effect; inconclusive = small, poorly fitted or top-dose-only effect, or another doubt; inactive = no such curve, though single readings can be large; an effect the other way counts as inactive or inconclusive. Unless noted, % is scaled to controls: 0 for no effect and ±100 for the full control effect.
SMILES,FEN1 inh,RECQ1 inh,PI5P4K alpha inh,APE1 inh,WRN helicase inh,BLM helicase inh,ADP-Glo interf
Cn1ccc2cc(-c3ccc4ncnc(NCc5cccnc5)c4c3)ccc21,.,.,.,27%,.,.,.
COc1ccccc1OCC(=O)Nc1cc(-c2ccc(C)cc2)no1,-4%,.,.,.,.,1%,.
C[C@](N)(Cc1ccc(O)cc1)C(=O)O,-5%[57.1 µM],-3%,.,13%,.,1%,.
Cc1ccc(Nc2nc(-c3sc(N)nc3C)cs2)cc1,1%,.,-54*,?,-8%,-4%,-3%
CCOC(=O)c1cc(-c2ccccc2)n(CCCC(=O)Nc2cc(C)ccc2OC)c1C,-8%,.,.,.,.,-7%,.
O=C(NCCc1ccccc1)C(c1cccs1)N(C(=O)c1csnn1)C1CC1 (configuration not stated),-7%,-10%,0,10%,8%,-3%,1%
O=C(Nc1ccc(OCc2cc(=O)n3ccsc3n2)cc1)c1ccc(F)cc1,-10%,.,.,.,.,-4%,.
O=c1cc(O)c2sc(Nc3cccc(C(F)(F)F)c3)nc2[nH]1,-12%,1%,-84*,4%,?,-10%,-8%
NC(=O)C1CCN(c2nc(-c3ccccc3[N+](=O)[O-])cs2)CC1,.,.,.,14%,.,.,.
O=C1Nc2ccccc2C1=Nc1cccc([N+](=O)[O-])c1,-21%,.,?,-11%,-12%,-2%,.
CC(C)c1ccc(S(=O)(=O)Nc2ccc(O)c(Sc3ncn[nH]3)c2)cc1,9%,.,-7,72%,2%,-2%,.
COc1ccc2c(c1)c(=O)c(C(=O)c1ccc(C)c(C)c1)cn2CC(=O)Nc1ccc2c(c1)OCCO2,2%,.,.,.,.,-4%,.
Clc1cccc(Cc2c(-c3ccco3)nc3ccc(Br)cn23)c1,.,.,-82*,.,-36%,.,-2%
O=C(COc1ccc(Cl)cc1)NC1=NN(c2ccccc2)C(=O)C1,-25%,-4%,-58*,0%,-23%,-11%,-2%
O=C(Cn1cc(COc2ccc(Br)cc2[N+](=O)[O-])nn1)c1ccc(O)cc1,0%,.,-57*,.,-5%,.,-8%
CCc1ccc2[nH]c(=O)c(CN(Cc3ccccc3)Cc3nnnn3C(C)(C)C)cc2c1,-6%,.,.,.,.,.,.
CCCOC(=O)C1=C(C)CS[C@@H]2[C@H](NC(=O)COc3ccccc3)C(=O)N12,-7%,.,.,.,.,.,.
Cc1noc(C)c1CCC(=O)N1CCCC(CCC(=O)NCc2ccc(F)c(F)c2)C1 (configuration not stated),?,-3%,-61*,1%,0%[11.6 µM],-3%,1%
CCOc1ccc(NC(=O)CN(C)C(=O)c2cc3c(s2)CCC3)cc1OCC,.,.,-80*,.,?,.,-5%
Cc1cc(C)n(-c2nc(NC(C)C)nc(NC(C)(C)C)n2)n1,11%,.,.,.,.,.,.
COc1cc(OC)c(C2CC(=O)N3CN(c4ccccc4)CSC3=C2C#N)cc1OC (configuration not stated),-1%,8%,.,-6%,-35%,-5%,.
COCCNc1nc(NCC2CCCCC2)c2sc(-c3ccccc3)cc2n1,.,.,.,.,-5%,.,-2%
NC(=O)c1c(NC(=O)c2ccccc2)sc2c1CCC2,-2%,.,-51*,12%,-12%,-5%,-2%
COc1cc(/C=C/c2nc3cc(Cl)ccc3c(=O)n2-c2ccc(C)cc2C)cc(OC)c1OC,-7%,.,.,.,.,0%,.
CCOC(=O)C1=C(C)N(CCCCCC(=O)O)C(=O)NC1c1ccc(Br)cc1 (configuration not stated),-6%,.,-1,29%,-1%,-2%,.
SMILES,FEN1 inh,RECQ1 inh,PI5P4K alpha inh,APE1 inh,WRN helicase inh,BLM helicase inh,ADP-Glo interf
Cc1ccc(C)c(N2CCN(C(=O)c3cc(C)nc4c3c(C)nn4-c3cccc(F)c3)CC2)c1,40%,.,.,.,.,7%,.
CCN1CCN(C(=O)Cn2nc(-c3ccc(Cl)cc3)ccc2=O)CC1,17%,-19%,?,-2%,-5%,1%,-8%
CCOC(=O)c1cc(-c2ccc(N)cc2)sc1N,2%,-5%,.,0%,2%,0%,.
Cc1cc2ccccc2nc1SCC(=O)NC1CCCC1,-5%,i,-65*,-6%,-31%,-5%,6%
O=S(=O)(c1ccc2c(c1)CCCC2)N1CCN(c2nc(-c3cccs3)nc3ccccc23)CC1,3%,.,.,.,.,.,.
CC(C)Cc1c(O)nc(SCC(=O)N2CCCCCC2)[nH]c1=O,15%,.,-50*,-1%,1%,-1%,0%
CC[C@]12c3[nH]c4cc(CCC(=O)N(C)C)ccc4c3CCN1C(=O)[C@@H](CC(=O)NCCC1=CCCCC1)C[C@@H]2C(=O)N1CCN(C(=O)c2ccco2)CC1,-3%,.,-29,-4%,2%,.,.
CCOc1ccc(Nc2nc(-c3sc(N)nc3C)cs2)cc1,6%,.,-29,-17%,1%,0%,-8%
O=C(Nc1cccc(Cl)c1)Nc1nnc(-c2ccncc2)s1,-7%,-14%,-60*,-5%,-11%,-8%,-5%
Oc1ccc(CNc2ccc(F)cc2)c2cccnc12,-21%,?,-54*,18%,?,-7%,2%
N#Cc1no[n+]([O-])c1-c1ccccc1,.,.,.,11%,.,.,.
c1ccc(-c2ccc(OCCN3CCCC3)cc2)cc1,.,-17%,.,11%,.,-10%,.
Cc1cccc(OCC(=O)Nc2cccc(C(=O)Nc3ccccc3C(=O)O)c2)c1,-2%,5%,-52*,-1%,-28%,3%,5%
Cc1ccccc1OCC(=O)NCC(=O)OCc1cccc2ccccc12,12%,.,.,.,.,.,.
O=C(NC1CCCCC1)c1ccc2c(c1)sc1nc(-c3ccccc3)cn12,-1%,.,.,.,.,-3%,.
O=C(Nc1ccc(Cl)cc1)Nc1ccccc1CC[N+](=O)[O-],-14%,-1%,-79*,-4%,-36%,-7%,-3%
COc1ccc2c(CC(=O)N3CCN(S(=O)(=O)c4ccc(F)cc4)CC3)coc2c1,-10%,.,-53*,-10%,-28%,.,2%
COc1ccccc1NC(=O)C1=C(C)Nc2nc3ccccc3n2C1c1ccccc1Cl (configuration not stated),-3%,.,.,.,.,-9%,.
